Assay results published in PubChem BioAssay AID1159580 (chemical genetic matrix, 2015).
Hit rate of the full screen: of about 5,500 compounds, about 2,000 (36%) were called active. Another 18% or so got no clear call; they are omitted. The list shows a part of the results. Values without a mark were called inactive. Cut-off read from the data, not from the text of the source: active = normalized growth mostly below about 0.91 (no sharp cut-off); inconclusive = no clear call, values can overlap the other calls; inactive = mostly above about 0.92.

Assay: chemical genetic growth profiling, strain panel (AID 1159580);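 note: tested at 20 µM; growth read once vehicle control cultures reached saturation at 30 °C; 1 = growth at the plate median or of vehicle wells; lower values mean less growth of the strain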
Details: S. cerevisiae deletion strains, growth OD
[1] = locus YDL101C, strain DUN1, hits give low values
[2] = locus YHR030C, strain SLT2, hits give low values

COc1ccccc1N1CC(C)(C)C(=O)N(C(=O)c2c(F)cccc2Cl)C1=S
normalized growth (locus YAL013W, strain DEP1, hits give low values): 1.02
normalized growth (locus YBR229C, strain ROT2, hits give low values): 1.02
normalized growth (locus YCL061C, strain MRC1, hits give low values): 1.02
normalized growth [1]: 1.03
normalized growth (locus YDR150W, strain NUM1, hits give low values): 0.933
normalized growth (locus YEL061C, strain CIN8, hits give low values): 0.985
normalized growth (locus YGR078C, strain PAC10, hits give low values): 1.02
normalized growth [2]: 1.01
normalized growth (locus YHR087W, strain rtc3, hits give low values): 0.986
normalized growth (locus YJL187C, strain SWE1, hits give low values): 1.02
normalized growth (locus YJR043C, strain POL32, hits give low values): 1.03
normalized growth (locus YJR075W, strain HOC1, hits give low values): 1
normalized growth (locus YKL190W, strain CNB1, hits give low values): 1
normalized growth (locus YLR039C, strain RIC1, hits give low values): 0.862
normalized growth (locus YLR058C, strain SHM2 (second series), hits give low values): 0.995
normalized growth (locus YLR085C, strain ARP6, hits give low values): 0.984
normalized growth (locus YLR262C, strain YPT6, hits give low values): 0.86
normalized growth (locus YML094W, strain GIM5, hits give low values): 1
normalized growth (locus YMR219W, strain ESC1, hits give low values): 1.02
normalized growth (locus YMR263W, strain SAP30, hits give low values): 0.954
normalized growth (locus YNL128W, strain TEP1, hits give low values): 1.02
normalized growth (locus YNL153C, strain GIM3, hits give low values): 1
normalized growth (locus YNL298W, strain CLA4 (second series), hits give low values): 1.01
normalized growth (locus YNL322C, strain KRE1, hits give low values): 1.01
normalized growth (locus YNR030W, strain Alg12, hits give low values): 1
normalized growth (locus YPL055C, strain LGE1, hits give low values): 0.899
normalized growth (locus YPL241C, strain CIN2, hits give low values): 1.01
normalized growth (locus YPR135W, strain CTF4, hits give low values): 0.985

O=C(Nc1cc(Cl)cc(Cl)c1)c1cc(Cl)ccc1O
normalized growth (locus YAR019C, strain CDC15, hits give low values): 0.93
normalized growth (locus YBL105C, strain PKC1, hits give low values): 0.94
normalized growth (locus YBR135W, strain CKS1, hits give low values): 0.922
normalized growth (locus YBR136W, strain MEC1, hits give low values): 0.943
normalized growth (locus YBR160W, strain CDC28, hits give low values): 0.934
normalized growth (locus YDL017W, strain CDC7, hits give low values): 0.936
normalized growth (locus YDL028C, strain MPS1, hits give low values): 0.94
normalized growth [1]: 0.981
normalized growth (locus YDL108W, strain KIN28, hits give low values): 0.924
normalized growth (locus YDL132W, strain cdc53, hits give low values): 0.917
normalized growth (locus YDL214C, strain PRR2, hits give low values): 0.785
normalized growth (locus YDR052C, strain DBF4, hits give low values): 0.91 (active)
normalized growth (locus YDR054C, strain cdc34, hits give low values): 0.921
normalized growth (locus YDR226W, strain ADK1, hits give low values): 0.973
normalized growth (locus YDR477W, strain SNF1, hits give low values): 0.838
normalized growth (locus YER123W, strain YCK3, hits give low values): 0.75
normalized growth (locus YER133W, strain GLC7, hits give low values): 0.74
normalized growth (locus YFL009W, strain cdc4, hits give low values): 0.924
normalized growth (locus YFL029C, strain CAK1, hits give low values): 0.923
normalized growth (locus YFR003C, strain YPI1, hits give low values): 0.935
normalized growth (locus YFR019W, strain FAB1, hits give low values): 0.83
normalized growth (locus YFR028C, strain CDC14, hits give low values): 0.928
normalized growth (locus YGR040W, strain KSS1, hits give low values): 0.836
normalized growth (locus YGR052W, strain FMP48, hits give low values): 0.785
normalized growth (locus YGR092W, strain DBF2, hits give low values): 0.321 (active)
normalized growth [2]: 0.799 (active)
normalized growth (locus YHR079C, strain IRE1, hits give low values): 0.584
normalized growth (locus YHR082C, strain KSP1, hits give low values): 0.853
normalized growth (locus YHR205W, strain SCH9, hits give low values): 0.504 (active)
normalized growth (locus YIL147C, strain SLN1, hits give low values): 0.94
normalized growth (locus YJL095W, strain BCK1, hits give low values): 0.751
normalized growth (locus YJL128C, strain PBS2, hits give low values): 0.917
normalized growth (locus YJL157C, strain FAR1, hits give low values): 0.648 (active)
normalized growth (locus YJR016C, strain ILV3, hits give low values): 0.924
normalized growth (locus YJR066W, strain TOR1 (second series), hits give low values): 0.668
normalized growth (locus YJR066W, strain TOR1, hits give low values): 0.705
normalized growth (locus YKL048C, strain ELM1, hits give low values): 0.802 (active)
normalized growth (locus YKL067W, strain YNK1, hits give low values): 0.759
normalized growth (locus YKL101W, strain HSL1, hits give low values): 0.827
normalized growth (locus YKL193C, strain SDS22, hits give low values): 0.93
normalized growth (locus YKL203C, strain TOR2, hits give low values): 0.818
normalized growth (locus YLR113W, strain HOG1, hits give low values): 0.844 (active)
normalized growth (locus YLR133W, strain CKI1, hits give low values): 0.779
normalized growth (locus YLR403W, strain SFP1, hits give low values): 0.642 (active)
normalized growth (locus YML070W, strain DAK1, hits give low values): 0.805
normalized growth (locus YMR001C, strain CDC5, hits give low values): 0.93
normalized growth (locus YMR205C, strain PFK2 (second series), hits give low values): 0.784
normalized growth (locus YMR277W, strain FCP1, hits give low values): 0.927
normalized growth (locus YNL006W, strain LST8, hits give low values): 0.923
normalized growth (locus YNL020C, strain ARK1, hits give low values): 0.68 (active)
normalized growth (locus YNL161W, strain CBK1, hits give low values): 0.936
normalized growth (locus YNL183C, strain NPR1, hits give low values): 0.899
normalized growth (locus YNL207W, strain RIO2, hits give low values): 0.939
normalized growth (locus YNL222W, strain SSU72, hits give low values): 0.924
normalized growth (locus YNL307C, strain MCK1 (second series), hits give low values): 0.615 (active)
normalized growth (locus YOL078W, strain AVO1, hits give low values): 0.925
normalized growth (locus YOL136C, strain PFK27, hits give low values): 0.797
normalized growth (locus YOR061W, strain CKA2, hits give low values): 0.693
normalized growth (locus YOR119C, strain RIO1, hits give low values): 0.858
normalized growth (locus YOR231W, strain MKK1, hits give low values): 0.843
normalized growth (locus YOR329C, strain SCD5, hits give low values): 0.939
normalized growth (locus YPL031C, strain PHO85, hits give low values): 0.823
normalized growth (locus YPL153C, strain RAD53, hits give low values): 0.801
normalized growth (locus YPL204W, strain HRR25, hits give low values): 0.722
normalized growth (locus YPL209C, strain IPL1, hits give low values): 0.925
normalized growth (locus YPL256C, strain CLN2, hits give low values): 0.836 (active)
normalized growth (locus YPR025C, strain CCL1, hits give low values): 0.936
normalized growth (locus YPR106W, strain ISR1, hits give low values): 0.956
normalized growth (locus YPR111W, strain DBF20, hits give low values): 0.95
normalized growth (strain NNK1, hits give low values): 0.965
normalized growth (strain TSCII, hits give low values): 0.938
